According to PubChem BioAssay (NCATS):
Inconclusive results are not listed. Calls of active or inactive are those of the source. Calls follow the shape of the dose curve; as a rule, active = well fitted inhibition curve with a large enough effect; inconclusive = small, poorly fitted or top-dose-only effect; inactive = flat fitted curve, though single readings scatter.

molecular target: Calcium and integrin-binding protein 1 (Homo sapiens) (UniProt Q99828); assay: Primary qHTS for Identification of Calcium Integrin Binding Protein 1 (CIB1) Competitor (AID 1508620); details: CIB1-GST / FITC-alphaIIb peptide fluorescence polarization; series mostly up to 114 µM;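 also: GST tagged CIB1 binding a fluorescein labelled alphaIIb integrin peptide tracer; top concentration of the series differs between compounds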
Sequence (Q99828 whole entry, looked up): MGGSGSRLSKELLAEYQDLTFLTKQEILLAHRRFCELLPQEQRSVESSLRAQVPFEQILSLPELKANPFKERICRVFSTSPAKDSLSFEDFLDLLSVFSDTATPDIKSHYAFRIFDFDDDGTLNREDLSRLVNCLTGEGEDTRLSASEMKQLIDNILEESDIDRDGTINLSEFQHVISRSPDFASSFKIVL
Procedure, shortened: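 Fluorescence polarization competition: CIB1-GST (1 uM final) preincubated with compound 15 min at room temperature, then FITC-labeled alphaIIb peptide (100 nM final) added for another 15 min. Polarization read at Ex 480/Em 540.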

| SMILES | outcome |
| --- | --- |
| Cc1nn2c(=O)cc(N3CCNCC3)nc2s1 | inactive |
| CC(=O)Nc1ncc(S(=O)(=O)N2CCOCC2)s1 | inactive |
| CCOc1ccc(CCNC(=O)c2cc3ccccc3n2CCN2CCOCC2)cc1OCC | inactive |
| Cn1cc(Cl)c(C2N=C(Nc3nc4ccccc4o3)NC3=C2C(=O)CCC3)n1 (stereo not given) | inactive |
| CCOc1ccc(CCNC(=O)c2cc3cccnc3n2Cc2cccc(C)c2)cc1OCC | inactive |
| CCOc1ccc(CCNC(=O)c2ccc(C(=O)c3ccccc3)cc2)cc1OCC | inactive |
| Cc1ccc2nc(NC3=NC(c4[nH]ncc4Cl)C4=C(CCCC4=O)N3)oc2c1 (stereo not given) | inactive |
| Oc1cccc2cc(N3CCNCC3)cnc12 | inactive |
| CCCc1ccc(NC(=O)c2ccc3c(c2)NC(=O)CS3)cc1 | inactive |
| CCOc1ccc(CCNC(=O)c2cc3sccc3n2Cc2ccc(F)cc2F)cc1OCC | inactive |
| CN1CC[C@@]2(C)c3cc(O)ccc3N(C)C2O1 (stereo not given in full) | inactive |
| Cn1cc(Br)c(C2N=C(Nc3nc4ccccc4o3)NC3=C2C(=O)CCC3)n1 (stereo not given) | inactive |
| S=P(c1ccccc1)(c1ccccc1)c1cnc2ccccn12 | inactive |
| CCOc1ccc(CCNC(=O)c2cc3sccc3n2CCN(C)C)cc1OCC | inactive |
| S=P(c1ccccc1)(c1ccccc1)c1c[nH]c2ccccc12 | inactive |
| S=P(c1ccccc1)(c1ccccc1)c1c(-c2ccccc2)[nH]c2ccccc12 | inactive |
| Cc1c(P(=S)(c2ccccc2)c2ccccc2)[n+]2ccccc2n1C | inactive |
| Cc1cc(-c2nnc3n2CCCCC3)c(C)n1-c1ccc(C(C)(C)C)cc1 | inactive |
| O=C(O)c1ccc(O)c2ncc(N3CCCNCC3)cc12 | inactive |
| CCOc1ccc(CCNC(=O)c2cc3cnccc3n2Cc2cccc(C)c2)cc1OCC | inactive |

| SMILES | outcome |
| --- | --- |
| N#Cc1c(-c2ccc([N+](=O)[O-])o2)no[n+]1[O-] | inactive |
| CCOc1ccc(CCNC(=O)c2cc3ccccc3n2Cc2cccc(C)c2)cc1OCC | inactive |
| CCc1nn2c(=O)c(C)c(N3CCNCC3)nc2s1 | inactive |
| O=S(=O)(Nc1ccc(-c2ccccc2)cc1)c1ccc(NCc2cccc(Cl)c2O)cc1 | inactive |
| C[n+]1cc(P(=S)(c2ccccc2)c2ccccc2)n2ccccc21 | inactive |
| CCOC(=O)C1CCN(C(=O)C2(NC(=O)Nc3ccccc3Cl)CCCC2)CC1 | inactive |
| N#Cc1ccc(NC(=O)Nc2nnc(-c3ccncc3)s2)cc1C(F)(F)F | inactive |
| Cn1c(-c2ccccc2)c(P(=S)(c2ccccc2)c2ccccc2)c2ccccc21 | inactive |
| S=P(c1ccccc1)(c1ccccc1)c1c[n+](Cc2ccccc2)c2ccccn12 | inactive |
| N#Cc1nc(-c2cccc3ccccc23)oc1NCc1ccccc1 | inactive |
| O=C(Nc1ncc(Cc2ccc(C(F)(F)F)cc2)s1)c1cnc(-c2ccccc2)o1 | inactive |
| COc1cccc(CNc2ccc(C(=O)Nc3nccs3)cc2)c1O | inactive |
| N#Cc1c(-c2cccc(-c3no[n+]([O-])c3C#N)c2)no[n+]1[O-] | inactive |
| COc1cccc(CNc2ccc(S(=O)(=O)Nc3nccs3)cc2)c1OC | inactive |
| Cn1cc(P(=S)(c2ccccc2)c2ccccc2)c2ccccc21 | inactive |
| CC1=C(C(=O)Nc2nccs2)C(c2ccccc2Br)N=C(Nc2nc3ccccc3o2)N1 (stereo not given) | inactive |
| Cc1cc(C)c(OP(=O)(OCc2c(-c3ccccc3)no[n+]2[O-])Oc2c(C)cc(C)cc2C)c(C)c1 | inactive |
| CCOc1ccc(CCNC(=O)c2cc3cnccc3n2Cc2cccc(C)n2)cc1OCC | inactive |
| Cc1cccc(-n2cnc3cc(C(=O)N4CCCC(C)C4)ccc32)c1 (stereo not given) | inactive |
| CCOc1ccc(CCNC(=O)c2cc3ccncc3n2Cc2cccc(C)c2)cc1OCC | inactive |
